A short description of assay [1]: small molecules captured by biotinylated probe aFSTL3 – biochemical, small-molecule microarray, fluorescence 635/667, stem cell growth factor project, primary screen (AID 1064).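 Further: measures binding of the biotinylated anti-FSTL3 antibody to printed compounds.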 The following applies: higher = more signal.
Assay [2] is described as follows: binders from COS7 lysate, DM2A8 probe, primary screen, torsin A project, cell lysate, small-molecule microarray, fluorescence 635/667 (AID 1065). The following applies: higher = more signal, COS7 lysate expressing mutant human TOR1A.
Assay [3] is described as follows: small molecules captured by biotinylated probe aFGF2 – biochemical, small-molecule microarray, fluorescence 635/667, stem cell growth factor project, primary screen (AID 1067).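 Further: measures binding of biotinylated aFGF2 protein to printed compounds on slides; z-score merges feature fluorescence and signal-to-noise across triplicate slides.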 The following applies: higher = more signal.
The nature of assay [4]: small molecules captured by biotinylated probe aFGF10 – biochemical, small-molecule microarray, fluorescence 635/667, stem cell growth factor project, primary screen (AID 1071).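 Further: score merges 667 nm spot intensity and signal to noise from triplicate slides.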 To be noted: higher = more signal.
The target in assay [5] is Neurogenic locus notch homolog protein 2 (Homo sapiens) (UniProt Q04721). Kind of assay: small molecules binding Notch2 protein – biochemical, small-molecule microarray, 635 nm fluorescence, stem cell growth factors, primary screen (AID 1073). To be noted: higher = more signal.
The target of assay [6] is Pro-neuregulin-1, membrane-bound isoform (Homo sapiens) (UniProt Q02297). Nature of the assay: small molecules binding neuregulin-1 protein – biochemical, small-molecule microarray, fluorescence 635/667, psychiatric disease protein project, primary screen (AID 1075).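 Further: score combines 667 nm spot fluorescence with signal to noise.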 The following applies: NRG1 binding, 635 nm fluorescence, higher = more signal.
Chain of Pro-neuregulin-1, membrane-bound isoform (Homo sapiens) (Q02297 whole entry, looked up, the tested form may be a part, canonical isoform): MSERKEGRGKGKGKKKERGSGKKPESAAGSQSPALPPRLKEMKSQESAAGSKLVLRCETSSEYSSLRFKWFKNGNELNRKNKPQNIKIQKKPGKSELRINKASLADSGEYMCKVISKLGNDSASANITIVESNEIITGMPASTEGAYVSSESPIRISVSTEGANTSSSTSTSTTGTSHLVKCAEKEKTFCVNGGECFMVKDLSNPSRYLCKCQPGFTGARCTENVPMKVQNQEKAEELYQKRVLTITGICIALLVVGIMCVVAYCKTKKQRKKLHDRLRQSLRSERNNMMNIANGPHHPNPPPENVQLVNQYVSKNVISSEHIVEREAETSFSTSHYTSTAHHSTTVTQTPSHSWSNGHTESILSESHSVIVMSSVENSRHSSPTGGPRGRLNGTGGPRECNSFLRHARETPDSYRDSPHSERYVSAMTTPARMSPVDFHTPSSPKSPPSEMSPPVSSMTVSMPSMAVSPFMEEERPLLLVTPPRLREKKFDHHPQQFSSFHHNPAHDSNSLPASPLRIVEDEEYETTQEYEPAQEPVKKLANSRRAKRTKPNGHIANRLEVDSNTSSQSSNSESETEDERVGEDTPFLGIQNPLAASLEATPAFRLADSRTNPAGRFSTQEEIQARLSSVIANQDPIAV
Assay [7] relates to Neuregulin-1 EGF-like domain. Nature of the assay: small molecules binding NRG1 EGF domain – biochemical, small-molecule microarray, 635 nm fluorescence, primary screen (AID 1081).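 Further: binding of the protein to compounds printed on small-molecule microarray slides.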 The following applies: higher = more signal.
The nature of assay [8]: FRG1 expression reporter modulators in myotubes – cell-based, C2C12 myotubes, firefly/Renilla luciferase, luminescence, FRG1 inhibition for FSHD, primary screen (AID 1084). The following applies: FRG1 promoter luciferase, higher = more signal, called active from +8 up or from −8 down.
Assay [9] in a line: small molecules captured by biotinylated probe aFST – biochemical, small-molecule microarray, fluorescence 635/667, stem cell growth factor project, primary screen (AID 1086).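 Further: score merges 667 nm fluorescence with signal-to-noise of each printed compound spot.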 The following applies: higher = more signal.
A short description of assay [10]: binders of probe aHhip on microarray, primary screen, stem cell growth factor project, biochemical, small-molecule microarray, fluorescence 635/667 (AID 1087).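 Further: score merges spot fluorescence at 667nm with spot signal to noise ratio.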 The following applies: higher = more signal.
Assay [11] deals with PRMT1 (protein arginine N-methyltransferase 1). Nature of the assay: small molecules binding arginine methyltransferase PRMT1 – biochemical, small-molecule microarray, 635 nm fluorescence, primary screen (AID 1088).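 Further: binding of Prmt1 protein to compounds spotted on small-molecule microarray slides.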 To be noted: higher = more signal.
The nature of assay [12]: growth effects on S. cerevisiae YJM789 – YJM789 clinical isolate, OD600, 24 h, basal, primary screen (AID 1089).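 Further: growth of clinical yeast isolate S. cerevisiae YJM 789 seeded 1000 cells per well; test concentration not given here.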 The following applies: higher = more signal, called active from +8 up or from −8 down.
The nature of assay [13]: S. pombe growth modifiers, basal conditions – strain 972, OD600, 24 h, no modulator, primary screen (AID 1090).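 Further: basal condition with compound alone and no growth modifier present; test concentration not given here.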 The following applies: S. pombe 972 growth, higher = more signal, called active from +8 up or from −8 down.
The nature of assay [14]: budding yeast growth modifiers under rapamycin – strain BY4716, OD600, 96 h, primary screen (AID 1091). Further: test concentration not given here. To be noted: S. cerevisiae BY4716 + rapamycin, higher = more signal, called active from +8 up or from −8 down.
The target in assay [15] is Torsin-1A-interacting protein 2 (Homo sapiens) (UniProt Q8NFQ8). Kind of assay: small molecules binding lysate-expressed LULL1 – cell lysate, human LULL1 lysate, 635/667 nm fluorescence, primary screen (AID 1092).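 Further: score merges per-feature 667 nm fluorescence with signal-to-noise.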 The following applies: small-molecule microarray, hLULL1 lysate binding, 635 nm fluorescence; higher = more signal.
Chain of Torsin-1A-interacting protein 2 (Homo sapiens) (Q8NFQ8 whole entry, looked up): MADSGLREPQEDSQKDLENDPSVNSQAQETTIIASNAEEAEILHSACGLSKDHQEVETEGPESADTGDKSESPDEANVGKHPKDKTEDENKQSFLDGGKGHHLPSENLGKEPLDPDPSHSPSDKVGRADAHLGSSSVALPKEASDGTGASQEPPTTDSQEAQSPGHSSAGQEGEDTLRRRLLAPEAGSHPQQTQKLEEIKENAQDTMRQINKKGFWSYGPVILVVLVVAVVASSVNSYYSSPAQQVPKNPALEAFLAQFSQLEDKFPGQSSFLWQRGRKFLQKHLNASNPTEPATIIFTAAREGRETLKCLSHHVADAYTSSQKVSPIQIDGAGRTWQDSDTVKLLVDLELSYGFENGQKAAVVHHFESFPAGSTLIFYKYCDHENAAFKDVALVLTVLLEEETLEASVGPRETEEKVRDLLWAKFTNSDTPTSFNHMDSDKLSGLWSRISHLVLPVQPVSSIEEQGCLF
Assay [16] can be described thus: optical density change of DRC41 E. coli – strain DRC41, OD650, 24 h, E. coli filamentation project, primary screen (AID 1093).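 Further: MC1000 strain lacking acrAB efflux and sulA so SOS filamentation is blocked; test concentration not given here.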 To be noted: E. coli DRC41 growth, higher = more signal, called active from +8 up or from −8 down.
A short description of assay [17]: probe aLefty2 binding to arrayed compounds – biochemical, biotinylated probe, 635/667 nm fluorescence, primary screen (AID 1094).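 Further: score merges spot fluorescence near 667 nm with spot signal-to-noise ratio.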 To be noted: small-molecule microarray, higher = more signal.
The subject of assay [18] is Noggin (protein binding on small-molecule microarray). Nature of the assay: small molecules binding Noggin protein – biochemical, 635/667 nm fluorescence, primary screen (AID 1095).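 Further: score merges 667 nm feature fluorescence with signal to noise over triplicate slides.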 The following applies: 635 nm fluorescence, higher = more signal.
The target in assay [19] is Neurogenic locus notch homolog protein 3 (Homo sapiens) (UniProt Q9UM47). Nature of the assay: small molecules binding NOTCH3 protein – biochemical, 635/667 nm fluorescence, primary screen (AID 1096). To be noted: small-molecule microarray, 635 nm fluorescence, higher = more signal.
Chain of Neurogenic locus notch homolog protein 3 (Homo sapiens) (Q9UM47 whole entry, looked up): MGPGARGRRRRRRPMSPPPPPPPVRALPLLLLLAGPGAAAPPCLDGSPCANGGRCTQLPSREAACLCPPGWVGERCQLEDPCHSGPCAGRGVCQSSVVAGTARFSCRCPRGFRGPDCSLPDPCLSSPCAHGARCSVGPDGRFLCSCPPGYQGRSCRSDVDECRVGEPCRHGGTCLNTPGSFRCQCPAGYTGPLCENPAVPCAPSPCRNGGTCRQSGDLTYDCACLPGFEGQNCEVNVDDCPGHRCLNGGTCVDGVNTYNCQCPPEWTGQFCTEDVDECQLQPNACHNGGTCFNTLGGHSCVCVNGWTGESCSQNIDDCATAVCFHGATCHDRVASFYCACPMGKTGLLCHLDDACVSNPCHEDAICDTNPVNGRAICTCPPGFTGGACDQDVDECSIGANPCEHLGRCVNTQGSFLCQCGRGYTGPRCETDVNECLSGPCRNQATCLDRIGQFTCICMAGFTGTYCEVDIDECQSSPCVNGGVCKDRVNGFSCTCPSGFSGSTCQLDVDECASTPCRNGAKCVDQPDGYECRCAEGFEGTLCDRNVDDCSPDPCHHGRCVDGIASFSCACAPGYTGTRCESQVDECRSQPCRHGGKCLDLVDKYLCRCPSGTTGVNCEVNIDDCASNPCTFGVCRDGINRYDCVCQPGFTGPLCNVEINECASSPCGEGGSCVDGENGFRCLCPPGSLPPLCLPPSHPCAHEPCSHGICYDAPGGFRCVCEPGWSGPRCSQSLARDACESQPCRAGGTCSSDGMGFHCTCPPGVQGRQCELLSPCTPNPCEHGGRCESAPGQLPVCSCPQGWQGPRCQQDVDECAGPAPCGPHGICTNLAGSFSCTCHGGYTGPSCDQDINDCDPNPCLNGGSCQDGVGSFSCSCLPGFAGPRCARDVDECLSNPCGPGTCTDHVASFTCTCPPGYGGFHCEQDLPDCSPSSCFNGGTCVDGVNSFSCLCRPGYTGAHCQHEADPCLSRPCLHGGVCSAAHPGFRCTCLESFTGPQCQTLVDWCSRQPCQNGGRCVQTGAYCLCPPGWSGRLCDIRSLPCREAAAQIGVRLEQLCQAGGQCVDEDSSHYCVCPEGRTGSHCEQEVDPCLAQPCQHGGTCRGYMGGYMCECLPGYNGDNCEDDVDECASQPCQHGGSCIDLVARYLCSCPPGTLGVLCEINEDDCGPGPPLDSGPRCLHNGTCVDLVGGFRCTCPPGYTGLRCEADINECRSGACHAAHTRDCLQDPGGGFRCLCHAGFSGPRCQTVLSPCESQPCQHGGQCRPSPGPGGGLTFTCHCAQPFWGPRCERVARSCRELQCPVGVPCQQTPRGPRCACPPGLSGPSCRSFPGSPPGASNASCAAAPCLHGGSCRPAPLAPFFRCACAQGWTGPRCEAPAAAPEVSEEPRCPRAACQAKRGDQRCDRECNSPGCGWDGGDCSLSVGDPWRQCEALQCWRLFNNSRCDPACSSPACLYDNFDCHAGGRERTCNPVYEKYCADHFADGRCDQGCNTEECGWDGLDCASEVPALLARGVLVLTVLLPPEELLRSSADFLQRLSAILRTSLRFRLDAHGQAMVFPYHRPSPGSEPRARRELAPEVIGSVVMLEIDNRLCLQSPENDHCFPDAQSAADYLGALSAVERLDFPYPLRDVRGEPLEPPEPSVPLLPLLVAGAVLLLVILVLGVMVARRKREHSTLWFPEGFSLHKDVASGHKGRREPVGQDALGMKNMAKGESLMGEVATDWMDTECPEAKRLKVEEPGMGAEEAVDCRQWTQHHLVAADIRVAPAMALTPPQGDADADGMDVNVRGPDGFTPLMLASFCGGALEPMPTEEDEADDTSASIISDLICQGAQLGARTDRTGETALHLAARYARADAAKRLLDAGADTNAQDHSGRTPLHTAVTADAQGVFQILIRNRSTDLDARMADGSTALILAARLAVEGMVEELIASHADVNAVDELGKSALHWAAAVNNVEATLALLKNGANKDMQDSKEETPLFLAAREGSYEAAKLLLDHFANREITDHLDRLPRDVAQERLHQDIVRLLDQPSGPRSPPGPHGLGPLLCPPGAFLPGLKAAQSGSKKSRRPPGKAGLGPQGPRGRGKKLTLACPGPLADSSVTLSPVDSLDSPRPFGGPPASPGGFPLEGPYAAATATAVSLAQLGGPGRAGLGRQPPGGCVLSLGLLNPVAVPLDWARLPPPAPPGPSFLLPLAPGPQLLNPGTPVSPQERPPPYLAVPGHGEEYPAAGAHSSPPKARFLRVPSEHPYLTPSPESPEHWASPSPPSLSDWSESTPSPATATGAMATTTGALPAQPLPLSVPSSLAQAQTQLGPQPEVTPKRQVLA
Assay [20] can be described thus: probe aEGFR binding to arrayed compounds – biochemical, biotinylated probe, 635/667 nm fluorescence, primary screen (AID 1097).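 Further: probe is a biotinylated anti-EGFR antibody binding compounds printed on slides; score combines fluorescence near 667 nm and signal to noise of each spot.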 To be noted: small-molecule microarray, higher = more signal.

SMILES strings stand for the structures. Calls of active or inactive are those of the source.

As for `COc1ccc(C#Cc2ccc3c(c2)[C@]2(C(=O)N3)[C@H](C(=O)Nc3nc4ccccc4s3)[C@H]3C(=O)O[C@H](c4ccccc4)[C@H](c4ccccc4)N3[C@@H]2c2ccc(O)cc2)cc1`, the composite z-score in assay [1] was -0.433; in [2], 0.923; in assay [3], 0.0956; in [4], 1.13; in [5], 1.29; in assay [6], 1.38. The composite z-score in assay [7] was 1.34; in assay [9] it was 1.36; in [10], -0.511; in assay [11], 1.55; in assay [15], 3.26; in assay [17], -0.0353. Further, the composite z-score in assay [18] came out at 1.82; in assay [19], 1.02; in [20], 0.398. Also, the z-score in assay [8] is 1.46 (inactive); in assay [12] it was 2.2 (inactive); in assay [13], 0.98 (inactive); in [14], 0.172 (inactive); in assay [16], 0.943 (inactive).

As to `O=C(c1ccccc1)N1C(=O)[C@@]2(Cc3ccccc31)N=C(c1ccc(OCCCO)cc1)O[C@H]2c1ccccc1`, the composite z-score in [1] is 0.77; in assay [2] it was 0.686; in assay [3], 0.15; in assay [4], 0.663; in assay [5], 1.17; in [6] it was 1.57. Also, the composite z-score in assay [7] stood at 1.39; in assay [9], 1.01; in assay [10], 0.364; in assay [11], 1.55; in assay [15] it was 2.59; in assay [17] it was 0.384. Further, the composite z-score worked out at 0.487 in assay [18], 1.09 in assay [19] and 0.291 in assay [20]. In addition, the z-score was -2.91 (inactive) in [8]; -0.26 (inactive) in assay [12]; -1.23 (inactive) in assay [13]; 1.74 (inactive) in assay [14]; 0.0877 (inactive) in [16].

With `Cc1ccc(S[C@]2(C(=O)NCCCN(C)C)CC(=O)N(Cc3cc(C(F)(F)F)cc(C(F)(F)F)c3)[C@@H]2c2ccc(CO)cc2)cc1`, the composite z-score was -0.16 in [1]; -0.594 in assay [2]; -0.159 in assay [3]; -0.145 in [4]; -1.28 in assay [5]; 0.494 in [6]. The composite z-score in assay [7] was -0.624; in assay [9], -0.482; in [10], -0.0645; in assay [11], 0.383; in assay [15] it was 0.923; in assay [17], -0.0478. The composite z-score in assay [18] is -0.768; in assay [19] it was -1.5; in assay [20], -0.113. Moreover, the z-score is 0.318 (inactive) in [8]; -1.15 (inactive) in assay [12]; -0.79 (inactive) in [13]; -0.497 (inactive) in [14]; -0.356 (inactive) in assay [16].

For the molecule `O=C1N[C@@H](Cc2ccccc2)C(=O)N2[C@@H]1C[C@@H](C(=O)O)[C@H]2c1cccc(OCCO)c1`, the composite z-score in assay [1] worked out at 0.0693; in assay [2] it was 0.571; in assay [3], 0.0127; in assay [4] it was 0.801; in [5], 0.399; in assay [6], 1.54. The composite z-score in [7] was 1.38; in assay [9], 0.166; in [10], -0.0237; in [11] it was 1.56; in assay [15], 1.06; in [17] it was -0.0206. The values for the composite z-score in [18], in assay [19] and in [20] were 1.43, 0.611 and -0.071, respectively. Besides, the z-score in assay [8] is 9.18 (active); in assay [12] it was 0.809 (inactive); in [13], -0.66 (inactive); in [14], -0.276 (inactive); in assay [16], 1.18 (inactive).

With `CO[C@H]1O[C@H](CO)[C@@H](OC(=O)Nc2ccccc2)[C@H](OC(=O)Nc2ccccc2)[C@@H]1OC(=O)Nc1ccccc1`, the composite z-score in [1] is -0.29; in assay [2], 0.692; in assay [3] it was 0.205; in [4], 0.784; in [5], 1.3; in assay [6] it was 1.45. For the same molecule, the composite z-score in [7] was 1.37; in [9], 1.05; in assay [10] it was -0.546; in [11], 1.53; in assay [15], 3.66; in [17] it was 0.232. Moreover, the composite z-score was found to be 1.38 in [18], 1.06 in assay [19] and 0.138 in assay [20]. The z-score is 1.89 (inactive) in assay [8]; 1.24 (inactive) in assay [12]; 0.975 (inactive) in [13]; 3.37 (inactive) in [14]; -0.0493 (inactive) in assay [16].

These data come from PubChem BioAssay.
